Measured values: the supplement of paper PMC10077471
The full ranking holds about 1,900 compounds; the median of “excess over highest single agent (ExcessHSA) synergy score, 6x6 matrix” is about -83, and the lowest 2% start at about -370. Only a selection was taken, and the lowest values are over-represented in it overall.

Tested on: NCI-H446
Experiment: excess over highest single agent (ExcessHSA) synergy score, 6x6 matrix; higher = less synergy (more negative = stronger synergy)
Details: 72 h; CellTiter-Glo viability

Row | SMILES | excess over highest single agent
1 | CC(C)(N)C(=O)N[C@H](COCc1ccccc1)C(=O)N1CCC2(CC1)CN(S(C)(=O)=O)c1ccccc12 + Cc1sc2c(c1C)C(c1ccc(Cl)cc1)=N[C@@H](CC(=O)OC(C)(C)C)c1nnc(C)n1-2 [NCGC00250412-19] | -36
2 | COc1cccc2c1C(=O)c1c(O)c3c(c(O)c1C2=O)C[C@@](O)(C(=O)CO)C[C@@H]3O[C@H]1C[C@H](N)[C@H](O)[C@H](C)O1 + Cc1sc2c(c1C)C(c1ccc(Cl)cc1)=N[C@@H](CC(=O)OC(C)(C)C)c1nnc(C)n1-2 [NCGC00250412-19] | -176
3 | COc1ccc2[nH]c([S+]([O-])Cc3ncc(C)c(OC)c3C)nc2c1 (stereo unspecified) + Cc1sc2c(c1C)C(c1ccc(Cl)cc1)=N[C@@H](CC(=O)OC(C)(C)C)c1nnc(C)n1-2 [NCGC00250412-19] | 45.9
4 | CC(C)CC(=O)Nc1n[nH]c2c1CN(C(=O)C1CCN(C)CC1)C2(C)C + Cc1sc2c(c1C)C(c1ccc(Cl)cc1)=N[C@@H](CC(=O)OC(C)(C)C)c1nnc(C)n1-2 [NCGC00250412-19] | -619
5 | CC(C)c1ccccc1Cc1cc(C(=O)Nc2ccc(S(=O)(=O)c3ccccc3C(C)(C)C)cc2)c(O)c(O)c1O + Cc1sc2c(c1C)C(c1ccc(Cl)cc1)=N[C@@H](CC(=O)OC(C)(C)C)c1nnc(C)n1-2 [NCGC00250412-19] | -282
6 | CCN(CC)CCOc1ccc(Nc2ncc3cc(-c4c(Cl)cccc4Cl)c(=O)n(C)c3n2)cc1 + Cc1sc2c(c1C)C(c1ccc(Cl)cc1)=N[C@@H](CC(=O)OC(C)(C)C)c1nnc(C)n1-2 [NCGC00250412-19] | -126
7 | Nc1ccc(C(=O)c2cc3c(ccc4ccccc43)[nH]2)cc1 + Cc1sc2c(c1C)C(c1ccc(Cl)cc1)=N[C@@H](CC(=O)OC(C)(C)C)c1nnc(C)n1-2 [NCGC00250412-19] | -275
8 | CN(C)c1ccc(C(=O)NCCCCCCC(=O)NO)cc1 + Cc1sc2c(c1C)C(c1ccc(Cl)cc1)=N[C@@H](CC(=O)OC(C)(C)C)c1nnc(C)n1-2 [NCGC00250412-19] | -250
9 | COc1cccc2c1C(=O)c1c(O)c3c(c(O)c1C2=O)C[C@@](O)(C(C)=O)C[C@@H]3O[C@H]1C[C@H](N)[C@H](O)[C@H](C)O1 + Cc1sc2c(c1C)C(c1ccc(Cl)cc1)=N[C@@H](CC(=O)OC(C)(C)C)c1nnc(C)n1-2 [NCGC00250412-19] | -304
10 | COc1cc(Oc2ccnc3cc(OC)c(OC)cc23)ccc1NC(=O)NC(C)c1nccs1 (stereo unspecified) + Cc1sc2c(c1C)C(c1ccc(Cl)cc1)=N[C@@H](CC(=O)OC(C)(C)C)c1nnc(C)n1-2 [NCGC00250412-19] | -83.5
11 | COc1c(C)cnc(Cn2cnc3c(Cl)nc(N)nc32)c1C + Cc1sc2c(c1C)C(c1ccc(Cl)cc1)=N[C@@H](CC(=O)OC(C)(C)C)c1nnc(C)n1-2 [NCGC00250412-19] | -371
12 | Cc1ccccc1C(C(=O)NC1CCCCC1)N(C(=O)CNc1ccc(C#N)cc1)c1cccc(F)c1 (stereo unspecified) + Cc1sc2c(c1C)C(c1ccc(Cl)cc1)=N[C@@H](CC(=O)OC(C)(C)C)c1nnc(C)n1-2 [NCGC00250412-19] | -209
13 | C[N+](C)([O-])CCNc1ccc(NCC[N+](C)(C)[O-])c2c1C(=O)c1c(O)ccc(O)c1C2=O + Cc1sc2c(c1C)C(c1ccc(Cl)cc1)=N[C@@H](CC(=O)OC(C)(C)C)c1nnc(C)n1-2 [NCGC00250412-19] | -286
14 | CC(C)(O)CCc1ccc(OCc2cc(-c3cccc(OC(F)F)c3)c3ncccc3c2)cc1 + Cc1sc2c(c1C)C(c1ccc(Cl)cc1)=N[C@@H](CC(=O)OC(C)(C)C)c1nnc(C)n1-2 [NCGC00250412-19] | 48.5
15 | O=C(O)C(=O)O.[NH-]C1CCCCC1[NH-].[Pt+2] (stereo unspecified) + Cc1sc2c(c1C)C(c1ccc(Cl)cc1)=N[C@@H](CC(=O)OC(C)(C)C)c1nnc(C)n1-2 [NCGC00250412-19] | -135
16 | COc1ccc2cc(-c3nc(-c4ccc([S+](C)[O-])cc4)[nH]c3-c3ccncc3)ccc2c1 (stereo unspecified) + Cc1sc2c(c1C)C(c1ccc(Cl)cc1)=N[C@@H](CC(=O)OC(C)(C)C)c1nnc(C)n1-2 [NCGC00250412-19] | -100
17 | CC(=O)O[C@@]12CO[C@@H]1C[C@H](O)[C@@]1(C)C(=O)[C@H](O)C3=C(C)[C@@H](OC(=O)[C@H](O)[C@@H](NC(=O)OC(C)(C)C)c4ccccc4)C[C@@](O)([C@@H](OC(=O)c4ccccc4)[C@H]21)C3(C)C + Cc1sc2c(c1C)C(c1ccc(Cl)cc1)=N[C@@H](CC(=O)OC(C)(C)C)c1nnc(C)n1-2 [NCGC00250412-19] | -135
18 | CO[C@H]1C(=O)[C@]2(C)[C@@H](OC)C[C@H]3OC[C@@]3(OC(C)=O)[C@H]2[C@H](OC(=O)c2ccccc2)[C@]2(O)C[C@H](OC(=O)[C@H](O)[C@@H](NC(=O)OC(C)(C)C)c3ccccc3)C(C)=C1C2(C)C + Cc1sc2c(c1C)C(c1ccc(Cl)cc1)=N[C@@H](CC(=O)OC(C)(C)C)c1nnc(C)n1-2 [NCGC00250412-19] | -412
19 | Cc1c(CCOc2ccc(C(=O)O)cc2)c2cc(Cl)ccc2n1C(c1ccccc1)c1ccccc1 + Cc1sc2c(c1C)C(c1ccc(Cl)cc1)=N[C@@H](CC(=O)OC(C)(C)C)c1nnc(C)n1-2 [NCGC00250412-19] | -12
20 | COc1cccc2c1C(=O)c1c(O)c3c(c(O)c1C2=O)C[C@@](O)(C(=O)CO)C[C@@H]3O[C@H]1C[C@H](N)[C@@H](O)[C@H](C)O1 + Cc1sc2c(c1C)C(c1ccc(Cl)cc1)=N[C@@H](CC(=O)OC(C)(C)C)c1nnc(C)n1-2 [NCGC00250412-19] | -433
21 | CC(=O)O[C@H]1C(=O)[C@@]2(C)[C@H]([C@H](OC(=O)c3ccccc3)[C@]3(O)C[C@H](OC(=O)[C@H](O)[C@@H](NC(=O)c4ccccc4)c4ccccc4)C(C)=C1C3(C)C)[C@]1(OC(C)=O)CO[C@@H]1C[C@@H]2O + Cc1sc2c(c1C)C(c1ccc(Cl)cc1)=N[C@@H](CC(=O)OC(C)(C)C)c1nnc(C)n1-2 [NCGC00250412-19] | -144
